Laboratory results from PubChem BioAssay (NCI).
Compounds without any hit were thinned out: in the full panel of roughly 79,000, 15% have a hit. The source made the active and inactive calls. Cut-off read from the data, not from the text of the source: active = growth inhibition above about 70%; inactive = the rest.

What was measured:
[1] = NCI Yeast Anticancer Drug Screen. Data for the rad52 strain (AID 147);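 note: 0% = growth of vehicle-treated control cultures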; settings: S. cerevisiae rad52 mutant growth inhibition, stronger effect = higher value
Summary of the method: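 Yeast strain carrying a DNA damage repair alteration was exposed to test compounds. Growth inhibition was measured relative to vehicle-treated controls.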

[2] = NCI Yeast Anticancer Drug Screen. Data for the wt1 strain (AID 149);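 note: 0% = growth of vehicle-treated wt1 cultures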; settings: S. cerevisiae wt1 strain (SPY 50644) growth inhibition, stronger effect = higher value
Summary of the method: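 Compounds are added to wt1 yeast cultures. Growth is then measured. Inhibition is expressed relative to vehicle-treated controls.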

[3] = NCI Yeast Anticancer Drug Screen. Data for the rad50EPP+ strain (AID 151);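 note: 0% = growth of vehicle-treated control cultures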; settings: S. cerevisiae rad50 mutant strain, stronger effect = higher value
Summary of the method: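 Yeast strain carrying rad50 alteration (rad50EPP+) exposed to compounds; growth inhibition measured relative to vehicle-treated controls.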

[4] = NCI Yeast Anticancer Drug Screen. Data for the mgt1 strain (AID 153); settings: S. cerevisiae mgt1 mutant growth inhibition, stronger effect = higher value
Summary of the method: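 Yeast mgt1 strain (DNA repair/cell-cycle alteration panel) exposed to compounds; growth inhibition measured relative to vehicle-treated controls.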

[5] = NCI Yeast Anticancer Drug Screen. Data for the rad50 strain (AID 155);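 note: 0% = growth of vehicle-only cultures of the same strain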; settings: S. cerevisiae rad50 strain growth inhibition, stronger effect = higher value
Summary of the method: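 Inhibition values express reduced yeast growth in compound-treated cultures relative to vehicle-treated controls.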

[6] = NCI Yeast Anticancer Drug Screen. Data for the mec2-1 strain (AID 157); settings: S. cerevisiae mec2-1 strain, stronger effect = higher value
Summary of the method: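 mec2-1 yeast strain, carrying an alteration in DNA damage repair or cell cycle control, was exposed to compounds; growth inhibition was measured relative to vehicle-treated controls.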

[7] = NCI Yeast Anticancer Drug Screen. Data for the rad14 strain (AID 159);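 note: 0% = growth of vehicle-treated control cultures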; settings: S. cerevisiae rad14 strain growth inhibition, stronger effect = higher value
Summary of the method: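 A mutant yeast strain defective in DNA damage repair is treated with compound; inhibition of its growth is scored against untreated, vehicle-exposed cultures.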

[8] = NCI Yeast Anticancer Drug Screen. Data for the sgs1 mgt1 strain (AID 161);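 note: 0% = growth of cultures given vehicle only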; settings: S. cerevisiae sgs1 mgt1 strain, stronger effect = higher value
Summary of the method: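 Yeast cells carrying a defined DNA-repair defect were exposed to test compounds. Growth inhibition was measured relative to vehicle-treated controls.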

[9] = NCI Yeast Anticancer Drug Screen. Data for the CLN2oe strain (AID 163);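 note: 0% = growth of vehicle-only control cultures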; settings: S. cerevisiae CLN2oe strain, stronger effect = higher value
Summary of the method: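 Yeast cells carrying a defined cell-cycle control alteration were exposed to test compounds. Growth inhibition was scored against vehicle-treated control cultures.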

[10] = NCI Yeast Anticancer Drug Screen. Data for the cln2 rad14 strain (AID 165);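 note: 0% = growth equal to vehicle treated cultures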; settings: S. cerevisiae cln2 rad14 strain, stronger effect = higher value
Summary of the method: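 Yeast carrying cln2 and rad14 alterations (cell cycle control and DNA damage repair) were exposed to compounds. Growth inhibition was measured against vehicle-treated controls.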

[11] = NCI Yeast Anticancer Drug Screen. Data for the bub3 strain (AID 167); settings: S. cerevisiae bub3 mutant strain, stronger effect = higher value
Summary of the method: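 Steps: expose the mutant yeast strain to compound; grow alongside vehicle-treated cultures; measure growth; express inhibition against the vehicle cultures.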

[12] = NCI Yeast Anticancer Drug Screen. Data for the wt2 strain (AID 169);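 note: 0% = growth of vehicle-treated yeast cultures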; settings: S. cerevisiae wt2 strain growth inhibition, stronger effect = higher value
Summary of the method: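 Yeast cells were exposed to test compounds, and growth inhibition was measured relative to vehicle-treated controls.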

[13] = NCI Yeast Anticancer Drug Screen. Data for the mlh1 strain (AID 171);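 note: 0% = growth of vehicle-treated control cultures of the same strain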; settings: S. cerevisiae mlh1 strain growth inhibition, stronger effect = higher value
Summary of the method: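 Yeast carrying a defined genetic alteration in DNA damage repair or cell cycle control were exposed to test compounds. Growth inhibition was measured relative to vehicle-treated controls.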

[14] = NCI Yeast Anticancer Drug Screen. Data for the sgs1 strain (AID 173);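 note: 0% = growth of vehicle-only control cultures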; settings: S. cerevisiae sgs1 mutant, stronger effect = higher value
Summary of the method: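 Yeast mutant strains carrying defined defects in DNA damage repair or cell cycle control were exposed to test compounds. Growth inhibition was scored against vehicle-treated controls.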

[15] = NCI Yeast Anticancer Drug Screen. Data for the mlh1 rad18 strain (AID 175); settings: S. cerevisiae mlh1 rad18 strain growth inhibition, stronger effect = higher value
Summary of the method: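 Growth inhibition of the yeast strain was measured after compound exposure and expressed relative to vehicle-treated controls. The strain carries defined defects in DNA damage repair.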

[16] = NCI Yeast Anticancer Drug Screen. Data for the rad18 strain (AID 177); settings: S. cerevisiae rad18 mutant growth inhibition, stronger effect = higher value
Summary of the method: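 Yeast carrying a defined DNA damage repair alteration were exposed to compounds. Growth inhibition was expressed relative to vehicle-treated controls.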

[17] = at 5.0 µM (retest, dose inferred, filed as 0.5)
[18] = at 50.0 µM (retest, dose inferred, filed as 5.0)

Measured: growth inhibition

C[n+]1c(/C=C/c2ccc(/C=N/NC(=O)c3ccc(C(=O)N/N=C/c4ccc(/C=C/c5cn6ccccc6[n+]5C)cc4)cc3)cc2)cn2ccccc21
inactive: [2]; at 1.2 µM 25% | [3]; at 1.2 µM 58% | [4]; at 1.2 µM 42% | [6]; at 1.2 µM 62% | [7]; at 1.2 µM 62% | [8]; [17] 64% | [9]; at 1.2 µM 47% | [10]; [17] 33% | [11]; at 1.2 µM 41% | [11]; [17] 8% | [11]; [18] 4% | [12]; at 1.2 µM 45% | [13]; at 1.2 µM 52% | [14]; at 1.2 µM 56% | [16]; at 1.2 µM 46%
active: [1]; at 1.2 µM 80% | [1]; at 3.7 µM 97% | [1]; at 11.0 µM 97% | [1]; at 33.0 µM 96% | [1]; at 100.0 µM 93% | [2]; at 3.7 µM 88% | [2]; at 11.0 µM 95% | [2]; at 33.0 µM 97% | [2]; at 100.0 µM 95% | [3]; at 3.7 µM 97% | [3]; at 11.0 µM 95% | [3]; at 33.0 µM 95% | [3]; at 100.0 µM 91% | [4]; at 3.7 µM 99% | [4]; at 11.0 µM 99% | [4]; at 33.0 µM 97% | [4]; at 100.0 µM 94% | [5]; at 1.2 µM 87% | [5]; at 3.7 µM 98% | [5]; [17] 79% | [5]; at 11.0 µM 97% | [5]; at 33.0 µM 95% | [5]; [18] 96% | [5]; at 50.0 µM 88.7% | [5]; at 100.0 µM 89% | [6]; at 3.7 µM 99% | [6]; [17] 92% | [6]; at 11.0 µM 98% | [6]; at 33.0 µM 97% | [6]; [18] 98% | [6]; at 50.0 µM 90.8% | [6]; at 100.0 µM 94% | [7]; at 3.7 µM 98% | [7]; at 11.0 µM 97% | [7]; at 33.0 µM 97% | [7]; at 100.0 µM 92% | [8]; [18] 98% | [8]; at 50.0 µM 85.7% | [9]; at 3.7 µM 91% | [9]; at 11.0 µM 91% | [9]; at 33.0 µM 95% | [9]; at 100.0 µM 89% | [10]; [18] 98% | [10]; at 50.0 µM 85.7% | [11]; at 3.7 µM 98% | [11]; at 11.0 µM 98% | [11]; at 33.0 µM 97% | [11]; at 50.0 µM 90.9% | [11]; at 100.0 µM 93% | [12]; at 3.7 µM 98% | [12]; at 11.0 µM 96% | [12]; at 33.0 µM 98% | [12]; at 100.0 µM 97% | [13]; at 3.7 µM 99% | [13]; at 11.0 µM 98% | [13]; at 33.0 µM 97% | [13]; at 100.0 µM 94% | [14]; at 3.7 µM 98% | [14]; at 11.0 µM 99% | [14]; at 33.0 µM 98% | [14]; at 100.0 µM 95% | [15]; [17] 90% | [15]; [18] 98% | [15]; at 50.0 µM 91.7% | [16]; at 3.7 µM 98% | [16]; at 11.0 µM 95% | [16]; at 33.0 µM 96% | [16]; at 100.0 µM 93%

CC(=O)NC(c1nc2cc(C)c(C)cc2[nH]1)c1nc2cc(C)c(C)cc2[nH]1
active: [4]; at 100.0 µM 80% | [5]; [18] 94% | [6]; [18] 94% | [6]; at 100.0 µM 78% | [8]; [18] 78% | [10]; [18] 92% | [11]; [18] 82% | [11]; at 100.0 µM 82% | [15]; [18] 95%
inactive: [1]; at 1.2 µM 0% | [1]; at 3.7 µM -2% | [1]; at 11.0 µM 5% | [1]; at 33.0 µM 28% | [1]; at 100.0 µM 62% | [2]; at 1.2 µM -20% | [2]; at 3.7 µM -28% | [2]; at 11.0 µM -14% | [2]; at 33.0 µM 16% | [2]; at 100.0 µM 62% | [3]; at 1.2 µM -1% | [3]; at 3.7 µM 7% | [3]; at 11.0 µM 1% | [3]; at 33.0 µM 19% | [3]; at 100.0 µM 47% | [4]; at 1.2 µM 11% | [4]; at 3.7 µM 19% | [4]; at 11.0 µM 31% | [4]; at 33.0 µM 59% | [5]; at 1.2 µM 13% | [5]; at 3.7 µM 4% | [5]; [17] 29% | [5]; at 11.0 µM 15% | [5]; at 33.0 µM 39% | [5]; at 50.0 µM 61.3% | [5]; at 100.0 µM 67% | [6]; at 1.2 µM 11% | [6]; at 3.7 µM 15% | [6]; [17] 36% | [6]; at 11.0 µM 22% | [6]; at 33.0 µM 42% | [6]; at 50.0 µM 37.2% | [7]; at 1.2 µM -22% | [7]; at 3.7 µM -21% | [7]; at 11.0 µM -9% | [7]; at 33.0 µM 21% | [7]; at 100.0 µM 66% | [8]; [17] -16% | [8]; at 50.0 µM 57.5% | [9]; at 1.2 µM -11% | [9]; at 3.7 µM 2% | [9]; at 11.0 µM -18% | [9]; at 33.0 µM 12% | [9]; at 100.0 µM 62% | [10]; [17] 51% | [10]; at 50.0 µM 42.8% | [11]; at 1.2 µM -2% | [11]; at 3.7 µM 15% | [11]; [17] 16% | [11]; at 11.0 µM 22% | [11]; at 33.0 µM 56% | [11]; at 50.0 µM 63.1% | [12]; at 1.2 µM -27% | [12]; at 3.7 µM -25% | [12]; at 11.0 µM -20% | [12]; at 33.0 µM 20% | [12]; at 100.0 µM 60% | [13]; at 1.2 µM -45% | [13]; at 3.7 µM -33% | [13]; at 11.0 µM -17% | [13]; at 33.0 µM 19% | [13]; at 100.0 µM 64% | [15]; [17] 35% | [15]; at 50.0 µM 37.6% | [16]; at 1.2 µM -4% | [16]; at 3.7 µM 1% | [16]; at 11.0 µM 6% | [16]; at 33.0 µM 22% | [16]; at 100.0 µM 55%
